Screening results (PubChem)
Shown are actives, neighbours in structure and some others; about 1.5% of the full set was active somewhere.
BRCA1 expr up – increases BRCA1 expression; Potency, µM (highest dose often 46.1 µM), for inactives: at the top dose activation, hits mostly activators; MCF7-BRCA1-FFLuc reporter, luminescence, 48 h; response scale: scaled: vehicle 0%, 10 µM genistein 100%; 380,000 tested, 1.1% active; note: potency is the fitted concentration of half-maximal effect; nearly all actives have a fitted effect of over 80% in size
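Compounds are tested at multiple concentrations on MCF7 BRCA1-luciferase reporter cells seeded at 2000 per well; after 48 h, a single luminescence end-point is taken and curves fitted to the normalized data.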
gsp antagonist – gsp mutant antagonism; gsp-mutant cells, cAMP HTRF, 30 min; Potency, µM (highest dose often 76.9 µM), for inactives: at the highest dose activity change, negative = inhibition, actives largely listed as inhibitors; 340,000 tested, 0.4% active; calls by dose curve; cell line not stated here;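 note: intracellular cAMP measured with PDE inhibitor Ro 20-1724 present during compound exposure; potency is the fitted concentration of half-maximal effect; % is set by controls: 0 for no effect and ±100 for the full control effect; nearly all actives have a fitted effect of over 65% in size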
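G418-selected cells were plated in DMEM/10% FBS for 16-24 h at 37C, then treated with compounds plus the PDE inhibitor […] (300 uM solution added) for 30 min at 37C. Intracellular cAMP was measured by HTRF after 30 min lysis at room temperature.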
gsp ag – activates gsp, the McCune-Albright syndrome mutation; gsp mutant cells, cAMP HTRF, 30 min; Potency, µM (doses to about 76.9 µM), inactives show at the top dose activation (cAMP increase), most hits filed as activators; 340,000 tested, 0.13% active; AID 624287; active = well fitted activation curve with a large enough effect; inconclusive = small, poorly fitted or top-dose-only effect, or another doubt; inactive = no such curve, though single readings can be large or run the other way; cell line not stated here;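 note: phosphodiesterase inhibitor Ro 20-1724 added with compounds to block cAMP breakdown; potency is the fitted concentration of half-maximal effect; nearly all actives have a fitted effect of over 60% in size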
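Cells in DMEM/10% FBS with G418 were pretreated with compounds in DMSO plus […] (300 uM stock) for 30 min at 37C. cAMP was measured by HTRF (cAMP-d2 plus anti-cAMP antibody-K) after 30 min at room temperature.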
mIDH1 inhibitor – inhibitors of human mutant IDH1 R132H | 390,000 tested, 0.093% active | Potency, µM (highest dose often 76.6 µM), for inactives: top-dose activity change, negative = inhibition, most hits filed as inhibitors | IDH1-R132H enzyme, NADPH consumption, diaphorase/resazurin fluorescence | AID 602179 | O75874; note: potency is the fitted concentration of half-maximal effect; % is set by controls: 0 for no effect and ±100 for the full control effect; nearly all actives have a fitted effect of over 65% in size
Target sequence (O75874 whole entry R132H, stated change not applied): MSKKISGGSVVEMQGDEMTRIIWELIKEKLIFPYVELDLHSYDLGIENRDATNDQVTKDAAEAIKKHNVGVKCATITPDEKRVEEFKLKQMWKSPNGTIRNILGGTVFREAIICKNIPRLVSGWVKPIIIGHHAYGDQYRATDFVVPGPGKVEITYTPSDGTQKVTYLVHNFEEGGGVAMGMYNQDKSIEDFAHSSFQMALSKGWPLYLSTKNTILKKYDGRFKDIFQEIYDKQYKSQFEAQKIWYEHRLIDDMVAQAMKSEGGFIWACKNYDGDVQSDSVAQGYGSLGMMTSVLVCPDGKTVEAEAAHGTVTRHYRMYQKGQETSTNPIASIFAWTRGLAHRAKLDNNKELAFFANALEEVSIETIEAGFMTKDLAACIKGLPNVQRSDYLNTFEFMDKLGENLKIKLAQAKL
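IDH1-R132H (0.5 ug/mL dispensed) in pH 7.5 Tris buffer was preincubated 30 min with compound, then given a substrate mix of 0.016 mM NADPH and 2 mM alpha-KG for 80 min at room temperature; remaining NADPH was read by diaphorase/resazurin fluorescence.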
IL2 activator – activates IL-2 in a cell-based reporter assay; AID 652025; activation, % (series mostly up to about 46 µM); IL-2 activation reporter assay, cell-based qHTS; stimulated with anti-CD3/CD4/CD28 beads; in transgenic mouse T cells; 360,000 tested, 0.065% active; in the data active = activation above about 50%; inconclusive = mostly about 30% to 49%; note: 0% is about no effect
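Readout: EGFP and DsRed signals by fluorescent plate cytometry. Unstimulated transgenic mouse T cells received compound 60 min before antibody-bead stimulation, then incubated 18 h at 37 degrees C.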
* = called active by the depositor; [ ] = another dose, or the depositor's remark. Unless noted, calls come from the whole dose curve; as a rule, active = well fitted curve in the direction sought with a large enough effect; inconclusive = small, poorly fitted or top-dose-only effect, or another doubt; inactive = no such curve, though single readings can be large; an effect the other way counts as inactive or inconclusive.

How did CCCCCCSc1cccc(-c2nc3ccc(Cl)cn3c2NCCCC)c1 do in these assays?
BRCA1 expr up: -1.4%; gsp antagonist: 9.1%; gsp ag: 23.4%; mIDH1 inhibitor: -0.1%; IL2 activator: 0.1

Results for COc1ccc(OC)c(NC(=O)COC(=O)c2n[nH]c3ccccc23)c1 ?
BRCA1 expr up: -56.4%; gsp antagonist: 44.7µM*; gsp ag: -32.9%; mIDH1 inhibitor: 2.1%; IL2 activator: 1.3

Results for COC(=O)c1cc(Br)c(=O)n(-c2ccccn2)c1 ?
BRCA1 expr up: -2.1%; gsp antagonist: -10.5%; gsp ag: 0.0%; mIDH1 inhibitor: -1.0%; IL2 activator: 0.9

How did O=C1CC(Sc2nnc(-c3ccccc3O)o2)C(=O)N1c1ccccc1 (configuration not stated) do in these assays?
BRCA1 expr up: 23.9%; gsp antagonist: -10.0%; gsp ag: -1.4%; mIDH1 inhibitor: -2.9%; IL2 activator: -2.3

How did COc1cccc(C2/C(=C(\O)c3ccc4c(c3)OCCO4)C(=O)C(=O)N2CCCN2CCOCC2)c1OC (configuration not stated) do in these assays?
BRCA1 expr up: -11.7%; gsp antagonist: 26.4%; gsp ag: 8.91µM*; mIDH1 inhibitor: -3.5%; IL2 activator: -4.2

What do the screens show for `Fc1ccc(NC(=S)Nc2nccs2)cc1`?
BRCA1 expr up: 3.16µM*; gsp antagonist: -0.5%; gsp ag: 14.2%; mIDH1 inhibitor: 3.0%; IL2 activator: 0.1

Results for COc1ccc(/C=C/c2ccnc3ccccc23)c(OC)c1 ?
BRCA1 expr up: -44.7%

Results for C[n+]1c(/C=C/c2ccc(F)cc2)ccc2ccccc21 ?
BRCA1 expr up: -41.7%

What do the screens show for `Cc1ccc(Cn2ccc(=O)c(OCc3ccccc3)c2C)cc1`?
BRCA1 expr up: 11.2µM*; gsp antagonist: 5.0%; gsp ag: 0.0%; mIDH1 inhibitor: -0.5%; IL2 activator: 0.2

How did CCc1ccc(NC(=O)CCC(=O)c2ccccc2)cc1 do in these assays?
BRCA1 expr up: 2.5%; gsp antagonist: 35.5µM*; gsp ag: -4.5%; mIDH1 inhibitor: 0.0%; IL2 activator: -2.3

How did CC(C)N1CN=C(Nc2nc3ccccc3o2)NC1 do in these assays?
BRCA1 expr up: inconclusive; gsp antagonist: 4.7%; gsp ag: 6.7%[15.4 µM]; mIDH1 inhibitor: -4.9%; IL2 activator: 1.2

How did O=C(/C=C/c1ccccc1[N+](=O)[O-])Nc1ccccc1 do in these assays?
BRCA1 expr up: 7.08µM*; gsp antagonist: -5.4%; gsp ag: 10.2%; mIDH1 inhibitor: 1.2%; IL2 activator: -4.0

How did N#C/C(=C/c1ccc(N2CCCCC2)cc1)c1cccc(F)c1 do in these assays?
BRCA1 expr up: 7.94µM*; gsp antagonist: -2.1%; gsp ag: 13.2%[15.4 µM]; mIDH1 inhibitor: 7.4%; IL2 activator: -0.5

Results for O=C(CCSc1ccccc1)Nc1nc2c(s1)CCCC2 ?
BRCA1 expr up: 11.2µM*; gsp antagonist: -12.4%; gsp ag: 13.8%; mIDH1 inhibitor: 2.4%; IL2 activator: -1.3

How did CCOc1ccc(-n2c(SCC(N)=O)nc3c(oc4ccccc43)c2=O)cc1 do in these assays?
BRCA1 expr up: -0.6%; mIDH1 inhibitor: -18.2%

How did COc1ccc(NC(=O)C2Cc3ccccc3O/C2=N\O)cc1 (configuration not stated) do in these assays?
BRCA1 expr up: 10µM*; gsp antagonist: 3.3%; gsp ag: inconclusive; mIDH1 inhibitor: -5.6%; IL2 activator: 4.3

What do the screens show for `CC(C)CCN1C(=O)c2ccc(C(=O)Nc3ccccc3C(=O)O)cc2C1=O`?
BRCA1 expr up: inconclusive; gsp antagonist: inconclusive; gsp ag: 15.3%; mIDH1 inhibitor: -1.3%; IL2 activator: -2.8

How did CCOC(=O)c1ccc2[nH]c(C)c(C)c2c1 do in these assays?
BRCA1 expr up: 12.6µM*; gsp antagonist: 5.3%; gsp ag: 26.2%; mIDH1 inhibitor: 11.0%; IL2 activator: 0.1

How did CSCc1ccc(C(=O)NCc2ccc(C)cc2)cc1 do in these assays?
BRCA1 expr up: 50.4%; gsp antagonist: 25.2%; gsp ag: -22.1%; mIDH1 inhibitor: 5.1%; IL2 activator: -3.2
